What is called inhibition is the drop in the measured response relative to a control, in per cent.

Hit rate of the full screen: of about 220,000 compounds, about 910 (0.41%) were called active.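 How the source made its calls: active means primary inhibition above the hit cutoff, then over 50% inhibition at one or more dose response concentrations (cut at about 23% in these data, passing the limit was not always enough); inconclusive means conflicting primary data, or primary hits not chosen for dose response; inactive means low primary inhibition, or under 50% at every dose.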 The list comes from a sample in which actives are over-represented; it also holds similar structures and randomly drawn compounds. Measured potencies and affinities stand elsewhere.

This is an account of results in PubChem BioAssay AID1445 (SRMLSC, 2008).

The assay deals with Aminopeptidase N (Plasmodium falciparum (isolate 3D7)) (UniProt O96935). The experiment in a line: malaria alanyl aminopeptidase activity blockers – biochemical, fluorogenic H-Leu-NHMec substrate, 1536-well (AID 1445).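 Further: plate controls were DMSO full reaction for no effect and no enzyme background for full effect.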 To be noted: recombinant M1AAP, H-Leu-NHMec fluorogenic kinetic assay; at 30 µM, hits give high values unless noted.
Chain of Aminopeptidase N (Plasmodium falciparum (isolate 3D7)) (O96935 whole entry, looked up): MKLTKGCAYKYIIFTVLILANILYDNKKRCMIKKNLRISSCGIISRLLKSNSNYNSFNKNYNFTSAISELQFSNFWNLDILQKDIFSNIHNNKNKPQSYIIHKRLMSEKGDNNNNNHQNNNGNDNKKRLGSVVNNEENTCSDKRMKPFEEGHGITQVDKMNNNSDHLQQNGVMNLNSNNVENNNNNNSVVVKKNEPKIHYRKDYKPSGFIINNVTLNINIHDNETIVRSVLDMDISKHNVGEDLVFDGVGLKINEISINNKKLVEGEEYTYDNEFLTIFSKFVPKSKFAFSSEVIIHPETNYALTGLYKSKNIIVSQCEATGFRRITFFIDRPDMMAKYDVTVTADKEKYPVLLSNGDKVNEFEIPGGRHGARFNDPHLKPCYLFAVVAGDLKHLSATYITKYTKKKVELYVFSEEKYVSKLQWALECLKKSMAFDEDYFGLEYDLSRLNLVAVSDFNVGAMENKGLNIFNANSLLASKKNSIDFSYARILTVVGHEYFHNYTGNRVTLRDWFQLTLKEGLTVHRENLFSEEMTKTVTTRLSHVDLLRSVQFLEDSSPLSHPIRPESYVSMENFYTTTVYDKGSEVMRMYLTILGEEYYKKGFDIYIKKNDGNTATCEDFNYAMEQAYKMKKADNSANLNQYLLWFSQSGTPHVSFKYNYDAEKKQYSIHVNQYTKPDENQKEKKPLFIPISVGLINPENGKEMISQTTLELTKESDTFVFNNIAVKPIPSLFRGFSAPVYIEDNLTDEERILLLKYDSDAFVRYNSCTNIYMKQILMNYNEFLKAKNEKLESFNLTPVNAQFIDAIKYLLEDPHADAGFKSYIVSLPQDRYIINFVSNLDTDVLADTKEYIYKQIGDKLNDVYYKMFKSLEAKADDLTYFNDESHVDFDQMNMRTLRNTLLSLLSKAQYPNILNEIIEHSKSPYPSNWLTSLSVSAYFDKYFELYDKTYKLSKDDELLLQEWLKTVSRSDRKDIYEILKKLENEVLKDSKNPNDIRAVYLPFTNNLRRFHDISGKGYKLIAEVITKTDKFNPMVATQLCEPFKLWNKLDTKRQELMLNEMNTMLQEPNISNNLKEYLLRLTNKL
On to `O=C(CNC(=O)c1ccncc1)N/N=C/c1ccc(O)cc1O`, for which the inhibition was 3.55% (inactive).
Consider `Cc1ccc(CSCC(=O)N/N=C/c2sccc2C)cc1`, for which the inhibition is -0.66% (inactive).
Turning to `O=C(NCc1ccccn1)C1CCN(S(=O)(=O)c2cc(Cl)ccc2Cl)CC1`, the inhibition is 3.1% (inactive).
Regarding `O=c1cc(-c2ccccc2Cl)oc2c(NS(=O)(=O)c3ccccc3C(F)(F)F)ccc(O)c12`, the inhibition was 10.4% (inactive).
In the case of `Cc1ccc(-n2c(P(C)(=O)O)nc3ccccc32)cc1`, the inhibition is -0.56% (inactive).
As for `COc1cc(OC)c(NS(=O)(=O)c2cc(C(=O)OC(C)C(=O)NC3CC3)c(Cl)cc2Cl)cc1Cl` (stereo not drawn), the inhibition was 10% (inactive).
In the case of `CSc1nc2c(c(=O)[nH]1)C(c1cccs1)C1=C(CCCC1=O)N2` (stereo not drawn), the inhibition was 9.61% (inactive).
Regarding `Cc1cc(C)c(/C=C(\C#N)S(=O)(=O)c2ccccc2)[nH]1`, the inhibition was -6.03% (inactive).
On to `CCOC(=O)NC(=O)/C(C#N)=N\Nc1cccc(Cl)c1`, for which the inhibition was 1.92% (inactive).
Consider `CCO/C=C1/C(=O)N(c2ccc(OC)cc2)C(=O)c2ccccc21`, for which the inhibition was 4.8% (inactive).
Take `O=C(CSc1nc2ccsc2c(=O)n1Cc1ccccc1)NCc1ccco1`: the inhibition is -0.89% (inactive).
With `CCC(=O)Nc1ccc(-n2nnnc2SCC(=O)NNC(=O)c2ccco2)cc1`, the inhibition was 4.76% (inactive).
As for `C=CCNC(=S)N1CCC(C(=O)c2ccc(OC)cc2)CC1`, the inhibition was 8.35% (inactive).
Consider `N#Cc1c(-c2ccccc2)nc(SCC(=O)Nc2nnc(C(F)(F)F)s2)[nH]c1=O`, for which the inhibition was 17.8% (inactive).
Turning to `CCCCN(C)c1c(N2CCC(C(=O)OCC)CC2)c(=O)c1=O`, the inhibition was 12.2% (inactive).
Turning to `C=CCN1C(=S)N[C@@H]2CS(=O)(=O)C[C@@H]21`, the inhibition is 5.08% (inactive).
Consider `COCCNc1cc(C)c(C#N)c2nc3ccccc3n12`, for which the inhibition is -4.32% (inactive).
As to `O=S(=O)(Nc1nc2ccccc2[nH]1)c1ccccc1`, the inhibition is 1.84% (inactive).
`C/C=C\C(=O)Nc1cccc(C2=NOC3(C2)C[C@@H](C(N)=O)N(C(=O)c2ccccc2)C3)c1` (stereo partly drawn): the inhibition was 7.63% (inactive).
Consider `CCCCn1c(N)c(S(=O)(=O)c2ccc(C)cc2)c2nc3ccccc3nc21`, for which the inhibition was 12.5% (inactive).
In the case of `CN1CCN(Cc2nc3ccccc3c(=O)n2Cc2nc(-c3ccc4ccccc4c3)cs2)CC1`, the inhibition was -1.75% (inactive).
`Cc1nc2ccccc2c(=O)n1NC(=O)C1CCCCC1`: the inhibition is 0.92% (inactive).
On to `CC(=O)c1ccc(Sc2ccccc2N)c([N+](=O)[O-])c1`, for which the inhibition is 0.73% (inactive).
`CN1C(=O)/C(=N\OC(=O)c2cccc3ccccc23)c2ccccc21`: the inhibition was 5.56% (inactive).
Regarding `CC(=O)Nc1c(S(=O)(=O)c2ccccc2)c2nc3ccccc3nc2n1Cc1ccccc1`, the inhibition was 22.9% (inactive).
Take `CCCCCn1c(-c2ccco2)nc2nc3ccccc3nc21`: the inhibition is 13% (inactive).
For `O=C(NCCc1c[nH]c2ccccc12)C(=O)NCC1OCCCN1S(=O)(=O)c1ccc(F)cc1` (stereo not drawn), the inhibition is 4.14% (inactive).
As for `CC1(C)Cc2nc3sc(C(=O)NCCO)c(N)c3cc2CO1`, the inhibition is 1.79% (inactive).
For `COc1ccc(Cc2nnc(SCC(=O)NC3CCCCC3)n2C)cc1`, the inhibition is 24.3% (active).
With `CN1CCN(Cc2c(O)ccc3c(-c4ccccc4)cc(=O)oc23)CC1`, the inhibition was 20.2% (inactive).
As for `FC(F)(F)c1nc2ccccc2[nH]1`, the inhibition is -1.24% (inactive).
As to `CCNC(=O)COc1ccc(/C=N/NC(=O)c2cccnc2)cc1OC`, the inhibition is 3.71% (inactive).
Take `COc1ccc(-c2ccc(N(C)C)cc2)cc1[C@H]1[C@H]2C=CC[C@@H](C)[C@@H]2C(=O)N1Cc1ccccc1`: the inhibition is 0.52% (inactive).
Turning to `Cc1ccc(N2C(=O)c3ccccc3C2=O)cc1Cl`, the inhibition is -2.81% (inactive).
Regarding `CC(C)Sc1nc2c(c(=O)n1C)SC(C)C2` (stereo not drawn), the inhibition was 11.9% (inactive).
Next, `CC1(C)Oc2ccc3ccc(=O)oc3c2-c2cn[nH]c21`: 26.5% (active); `CC(=O)Nc1cccc(/C(C)=N/NC(=O)c2cc(-c3ccncc3)nc3ccccc23)c1`: 10.5% (inactive).
On to `O=C(NCc1ccccc1)C1=C[C@H](c2coc3ccccc3c2=O)C[C@H](OCCCCO)O1`, for which the inhibition is 6.04% (inactive).
As for `CN1C(=O)S/C(=C\c2ccccc2OCc2ccc(C(=O)O)cc2)C1=O`, the inhibition was 18.7% (inactive).
As for `Cc1cccc(NC(=O)c2c(-c3ccccc3)noc2C)n1`, the inhibition is 3.16% (inactive).
In the case of `Cc1c(N2C(=O)C(=O)/C(=C(/O)c3ccccc3)C2c2ccc(F)cc2)c(=O)n(-c2ccccc2)n1C` (stereo not drawn), the inhibition was 5.61% (inactive).
Take `Cc1occc1C(=O)NNC(=O)c1ccccc1Br`: the inhibition is -1.69% (inactive).
To `Cc1cnc(C)c(N2CCC(C(=O)NCc3cccs3)CC2)n1` belongs 3.94% (inactive).
Take `Cn1c(=O)n(C)c2cc(NS(=O)(=O)c3cccs3)ccc21`: the inhibition is 5.68% (inactive).
Turning to `NNC(=O)Cn1nc2n(c1=O)-c1ccccc1SC2`, the inhibition was -0.09% (inactive).
Next, `NS(=O)(=O)c1ccc(NC(=O)COC(=O)CCNC(=O)NC23CC4CC(CC(C4)C2)C3)cc1`: 2.67% (inactive); `OC[C@H]1O[C@@H](n2cnc3c(Nc4ccccc4)ncnc32)[C@H](O)[C@@H]1O`: 0.67% (inactive).
`COc1cc(/C=C2\SC(=N)N(c3ccc4c(c3)OCO4)C2=O)cc(OC)c1O`: the inhibition was 5.15% (inactive).
To `O=C(NN=C1CCCCCC1)NC1CCCCC1` belongs -3.52% (inactive).
Next, `O=C(Nc1ccccc1Oc1ccccc1)c1cccc([N+](=O)[O-])c1`: 6.7% (inactive); `CCOc1cc(/C=C2\SC(=O)N=C2N)ccc1O`: 22% (inactive).
As for `Cc1cccc(OCC(=O)Nc2cccc(-c3nnc(-c4ccccc4)o3)c2)c1C`, the inhibition is 24% (active).
As for `NC1=NC(=O)/C(=C\c2ccco2)S1`, the inhibition was 9.69% (inactive).
Regarding `COc1ccccc1N(C)S(=O)(=O)c1ccc(C(=O)OCC(=O)NCc2ccco2)cc1`, the inhibition is -0.82% (inactive).
Next, `CC1=C(C#N)C(=O)NC(=O)/C1=C\c1ccc(-c2ccc(C)cc2[N+](=O)[O-])o1`: 20.8% (inactive); `Cc1nc(NS(=O)(=O)c2ccccc2)sc1C(=O)NN`: 6.77% (inactive); `CC(C(=O)Nc1ccc(N2CCOCC2)cc1)N1C(=O)c2ccccc2C1=O` (stereo not drawn): 4.39% (inactive).
Regarding `COc1cc(C=O)ccc1OCC(=O)N1CCCC1`, the inhibition was -0.53% (inactive).
To `C=CCn1c(Cn2nnc3ccccc32)nnc1SCC(=O)N/N=C/c1cc(Br)cc(OC)c1O` belongs 46.2% (active); to `O=C(COc1ccccc1)Nc1ccc([N+](=O)[O-])cc1`, 3.2% (inactive); to `Cc1ccc(C2=NN(C(=O)CCCC(=O)O)C(c3ccco3)C2)cc1` (stereo not drawn), 7.5% (inactive).
As for `Cc1cc2oc(=O)cc(CN3CCC(C)CC3)c2cc1Cl`, the inhibition was 0.59% (inactive).
As to `COc1ccc(/C=C/C(=O)NCC2COc3ccccc3O2)c(OC)c1` (stereo not drawn), the inhibition was 6.8% (inactive).
Turning to `O=C(CN1CCC(NC(=O)c2ccccc2F)CC1)NCc1ccc(F)cc1`, the inhibition was 27.4% (active).
In the case of `COc1ccc(NC(=O)C2CCCN2C(=O)Nc2cccc(F)c2)cc1` (stereo not drawn), the inhibition is 6.92% (inactive).
Take `COc1ccc(OC)c(-n2c(SCC(=O)NCc3ccco3)nnc2-c2c[nH]c3ccccc23)c1`: the inhibition is 24.5% (active).
Next, `CNCc1ccccc1Sc1ccc(OC)cc1`: -3.58% (inactive); `CN(C)C(=O)c1c([N+](=O)[O-])c(C(C)(C)C)nn1C`: 9.14% (inactive).
With `CC1=CN2C(=N)/C(=C/c3ccco3)C(=O)N=C2S1`, the inhibition was 11% (inactive).
Next, `CC1(C)CC(=O)C(C=NCCN2CCN(C(=S)NC3CCCCC3)CC2)=C(O)C1`: -1.18% (inactive); `COc1cccc(C2=NN(C(=O)CCCC(=O)O)C(c3cccs3)C2)c1` (stereo not drawn): 2.4% (inactive).
To `COc1ccc(N2CSC3=C(C#N)C(c4cccs4)CC(=O)N3C2)cc1` (stereo not drawn) belongs 31.7% (inactive); to `COc1cccc(C(=O)Nn2c(C)nnc2-n2nc(C)cc2C)c1`, 8.95% (inactive); to `O=C(O)CCC(=O)N1N=C(c2ccccc2)CC1c1ccc2nccnc2c1` (stereo not drawn), 12% (inactive).
For the compound `O=C(N/N=C/c1ccc(-c2cccc([N+](=O)[O-])c2)o1)c1ccc([N+](=O)[O-])cc1`, the inhibition is 2.39% (inactive).
To `CC(=O)CCc1c(C)nc2ccc(C(=O)O)cc2c1Cl` belongs 11.9% (inactive); to `C=CCn1c(=O)c2c(nc3n2CC(C)CN3c2cccc(OC)c2)n(C)c1=O` (stereo not drawn), 26.4% (active).
Consider `COc1ccc(C(=O)/C=C/Nc2cc(C)on2)cc1`, for which the inhibition is 8.8% (inactive).
As for `O=C(CNC(=O)c1ccncc1)N/N=C/c1cc(Br)ccc1OCc1ccccc1`, the inhibition was 5.07% (inactive).
On to `COc1ccc([N+](=O)[O-])cc1/C=N/NC(=O)/C(=C\c1cccs1)NC(=O)c1ccccc1`, for which the inhibition is 4.13% (inactive).
In the case of `O=C1Nc2ccccc2N(O)N1c1ccc(S(=O)(=O)Nc2ccccn2)cc1`, the inhibition was 5.82% (inactive).
With `CC(C)CC(C(=O)NCc1ccccn1)N1C(=O)c2ccccc2C1=O` (stereo not drawn), the inhibition is 13.1% (inactive).
`Cc1nc2ccc(Cl)cc2c(-c2ccccc2F)c1CC(=O)O`: the inhibition was 16.3% (inactive).
As for `CC(C)c1ccc(-c2csc(NC(=O)c3cccs3)c2C(=O)O)cc1`, the inhibition is 8.46% (inactive).
Next, `COC(=O)c1cc(O)c(O)c(O)c1`: 6.36% (inactive); `O=C(NN=C1CCN(Cc2ccccc2)CC1)c1ccccc1O`: 8.75% (inactive).
For the compound `C/C(=N/NS(=O)(=O)c1ccc(C)cc1)c1ccc(NC(=O)C(F)(F)F)cc1`, the inhibition is 2.89% (inactive).
For `Cc1nc2cc(F)ccc2n1C1CCN(C(=O)c2c(F)cccc2F)CC1`, the inhibition is 5.28% (inactive).
For the compound `CC(=O)c1ccc(NC(=O)c2ccc3nc(-c4ccco4)c(-c4ccco4)nc3c2)cc1`, the inhibition is 10.9% (inactive).
For `COc1ccccc1NC(=S)N1CCCC1`, the inhibition was 8.78% (inactive).
To `CCOC(=O)C1=C(CN2CCSCC2)NC(=O)NC1c1ccc2c(c1)OCO2` (stereo not drawn) belongs -5.96% (inactive); to `O=c1cc(-c2ccccc2)c2ccc(O)c(CN3CCCCC3)c2o1`, 11.4% (inactive).
Take `O=C(N/N=C(/CC(=O)c1cccs1)C(F)(F)F)c1ccc(O)cc1`: the inhibition is 30.4% (inactive).
